A selection: hits, their analogues and other compounds. The true share with any hit is near 28%.
CYP2C9 activ – activators of human CYP2C9; recombinant CYP2C9, luciferin-H conversion, luminescence; stronger effect = higher value; factor 1 = untreated enzyme, 0 = blocked; P11712; activation factor at 5 µM; 96,000 compounds, 1.4% hits;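 active means activation factor of 2 or more for CYP2C9 at a 5 µM dose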;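 further: 0 = sulfaphenazole-blocked wells and 1 = vehicle-only wells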
Target sequence (P11712 whole entry, looked up): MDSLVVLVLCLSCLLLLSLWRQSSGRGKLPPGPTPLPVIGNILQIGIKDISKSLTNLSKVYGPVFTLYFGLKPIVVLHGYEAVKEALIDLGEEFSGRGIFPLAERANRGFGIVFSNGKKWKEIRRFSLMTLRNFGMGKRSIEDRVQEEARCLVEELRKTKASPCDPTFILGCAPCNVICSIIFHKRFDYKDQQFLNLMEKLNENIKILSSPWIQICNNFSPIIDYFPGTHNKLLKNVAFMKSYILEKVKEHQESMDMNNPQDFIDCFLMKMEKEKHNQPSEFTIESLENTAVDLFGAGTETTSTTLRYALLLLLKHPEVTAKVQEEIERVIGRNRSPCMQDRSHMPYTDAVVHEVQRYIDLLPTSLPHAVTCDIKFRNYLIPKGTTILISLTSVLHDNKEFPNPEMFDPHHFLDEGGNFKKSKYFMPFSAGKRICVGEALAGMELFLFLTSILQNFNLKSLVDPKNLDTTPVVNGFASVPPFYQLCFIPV
CYP2C19 inh – inhibitors of human CYP2C19; 96,000 compounds, 21% hits; inhibition, % at 5 µM; CYP2C19 Supersomes, luciferin-H EGE luminescence, 30 min;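 active means CYP2C19 inhibition above a set limit at 5 µM in the primary screen, cut at about 50% in these data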;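 further: plate controls were negative control wells for no effect and 2.5 mM tranylcypromine positive control for full effect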
CYP2C9 inhib – human CYP2C9 inhibition; P11712; CYP2C9 Supersomes, luciferin-H conversion, luminescence; inhibition, % at 5 µM; 96,000 compounds, 20% hits; AID 777;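 active means blocking of liver enzyme CYP2C9 beyond about 50% at 5 µM, limit read from the data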
Plk1 PBD FP – blocks phosphopeptide binding to human Plk1 polo box domain | P53350 | Plk1 PBD phosphopeptide binding, fluorescence polarization | 97,000 compounds, 0.13% hits | inhibition, %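 (tested at about 20 µM)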 | AID 693; in the data active means inhibition above about 34%, passing the limit was not always enough
PLK1 inh – blocks human PLK1 kinase activity | recombinant PLK1 kinase, TR-FRET peptide phosphorylation | AID 619 | 97,000 compounds, 0.53% hits | inhibition, % at 10 µM | P53350;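 active means inhibition of 50% or more in the single-concentration screen; inactive means inhibition below 50%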;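 further: 0% = DMSO max control and 100% = H-89 dihydrochloride min control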
CYP2C19 activ – increases human CYP2C19 enzyme activity; 96,000 tested, under 10 active; activation factor at 5 µM; P33261; recombinant CYP2C19, luciferin-H EGE luminescence; stronger effect = higher value; 0 = fully inhibited enzyme, 1 = untreated enzyme;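 active means activation factor of at least 2 at 5 µM in the primary screen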;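 further: 0 = wells with 2.5 mM tranylcypromine and 1 = vehicle-only wells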
Numbers without * were called inactive; · = no result shown.

SMILES	CYP2C9 activ	CYP2C19 inh	CYP2C9 inhib	Plk1 PBD FP	PLK1 inh	CYP2C19 activ
COC(=O)c1cc(=O)n(Cc2ccc3c(c2)OCO3)c(=Nc2ccccc2)s1	0.3	16.7	68.2*	·	·	0.8
Nc1nc2n(n1)C(c1ccccc1Cl)CC(c1ccc(F)cc1)N2 (configuration not stated)	0.8	73.0*	16.9	15.5	-10.3	0.3
CCOc1ccccc1-n1c(SCC(=O)NC(C)(C)C)nnc1-c1ccoc1C	0.6	40.0	35.5	-21.0	-12.2	0.6
O=C(c1ccc(Br)cc1)c1cc([N+](=O)[O-])ccc1N1CCCCC1	0.4	64.9*	60.7*	12.6	5.1	0.4
Cc1ccc(NCc2nnc(SCC(=O)Nc3ncc(C)s3)n2Cc2ccco2)c(C)c1	1	8.9	1.8	·	·	0.9
Nc1nonc1C(=O)NCCNC(=O)c1cccs1	1.1	2.8	-12.5	2.7	-8.3	1
O=C(NC1CCC(NC(=O)C2CCCO2)CC1)C1CCCO1 (configuration not stated)	1.1	-9.9	-9.0	9.7	-10.2	1.1
O=C(NCC1CCCO1)C1c2ccccc2C(=O)N1Cc1ccc2c(c1)OCO2 (configuration not stated)	0.9	3.4	5.1	-8.1	-13.2	1
C=CCOn1c(=O)c(-c2cccs2)[n+]([O-])c2ccccc21	0.3	56.7*	68.1*	4.4	-6.2	0.4
Cc1ccc(N2CC(C(=O)NCc3cccs3)CC2=O)cc1 (configuration not stated)	1.1	13.4	-13.9	-1.1	-2.0	0.9
COCCCNc1ncnc2nc[nH]c12	1	-6.3	-3.1	14.4	32.3	1.1
CCOc1cc(S(=O)(=O)NCc2ccccc2)ccc1F	1.6	37.9	-64.6	26.3	1.0	0.6
CSC1=NCCN1C(=O)c1ccc(S(=O)(=O)N(C)C)cc1	0.9	15.2	6.0	6.3	-13.5	0.8
CCCC(=O)N(Cc1cc2ccccc2[nH]c1=O)c1ccccc1OC	0.1	64.8*	86.9*	-9.9	-18.9	0.4
COc1ccc(N2C(=O)C(Cl)=C(N3CCCC(C)C3)C2=O)cc1 (configuration not stated)	0.2	83.8*	84.9*	-25.9	-9.2	0.2
COc1cc(CCNC(=O)c2cnn3ccccc23)cc(OC)c1OC	0.8	40.5	17.0	8.4	-14.7	0.6
CCOC(=O)c1[nH]c(C)c(C(=O)NCc2cccnc2)c1C	1.2	-0.5	-17.1	3.2	-4.0	1
c1ccc(-c2nnc3ccc(N4CCC5(CC4)OCCO5)nn23)cc1	0.5	9.8	47.6	-22.7	-0.9	0.9
O=C(CSc1nc(-c2ccccc2)c(-c2ccccc2)[nH]1)Nc1nccs1	1	-13.8	-2.7	-13.7	61.2*	1.1
Cc1cc(S(=O)(=O)N(Cc2ccc3c(c2)OCO3)CC2CCCO2)ccc1-n1cnnn1 (configuration not stated)	0.3	94.8*	69.2*	11.8	-11.9	0.1
CC(c1cccs1)N(Cc1ccco1)C(=O)Nc1ccc(Cl)c(Cl)c1 (configuration not stated)	0	78.0*	96.7*	-1.1	-7.3	0.2
Cc1ccccc1NS(=O)(=O)c1ccc(OCC(=O)NCc2ccco2)cc1	0.4	12.4	61.2*	-10.9	-9.6	0.9
O=C(CCSc1nc(-c2ccco2)cc(C(F)(F)F)n1)NCc1ccccn1	0.3	78.1*	68.8*	-12.7	-9.4	0.2
CN(C(=O)CSc1nc2ccccc2n1CCc1ccccc1)C1CCS(=O)(=O)C1 (configuration not stated)	0.9	68.5*	5.7	6.1	-7.8	0.3
COc1ccc(C(=O)c2cnc3cc4c(cc3c2C)OCO4)cc1	0.4	94.9*	64.9*	-17.7	9.1	0.1
SMILES	CYP2C9 activ	CYP2C19 inh	CYP2C9 inhib	Plk1 PBD FP	PLK1 inh	CYP2C19 activ
CCc1nc2oc3cc(OC)ccc3c(=O)c2c(=O)n1-c1ccccc1	1.2	-16.3	-23.7	-7.2	-8.4	1.2
O=C(O)C1C2C=CC(C2)C1C(=O)Nc1ccc(C(=O)N2CCCCC2)c(Cl)c1 (configuration not stated)	1.2	-0.3	-22.6	15.0	-11.0	1
Cc1cc(NC(=O)CSc2nc3c(c(-c4cccnc4)c2C#N)CCC3)no1	0.5	13.6	46.7	6.3	-37.9	0.9
COc1cc(C(Nc2ccccn2)c2ccc3ccc(C)nc3c2O)cc(OC)c1O (configuration not stated)	0.9	10.9	11.8	-31.5	5.9	0.9
CCc1cc2c(SCC(=O)c3ccc(Cl)s3)ncnc2s1	0.2	81.8*	82.1*	7.3	-5.3	0.2
COc1ccc(/C=C/c2ccncc2)c2ccccc12	0.5	88.1*	54.4*	-11.5	-13.7	0.1
CC1=CC(c2ccccc2)n2nc(NS(=O)(=O)c3ccc(C)cc3)nc2N1 (configuration not stated)	0.8	-7.5	24.4	-6.2	-1.1	1.1
COc1ccc(S(=O)(=O)N(CCc2ccccc2)CC(=O)NC(C)C)cc1	0.4	56.1*	57.8*	-14.3	-4.6	0.4
O=C(Nc1ccc(SC(F)F)cc1)c1ccc2nccnc2c1	0.8	8.7	20.4	-17.9	9.6	0.9
COc1ccc(C(=O)Nc2ccc(C)cn2)c(OC)c1	0.5	31.2	46.0	-3.5	-10.0	0.7
Cc1nnc2sc(-c3cccc4ccccc34)nn12	1	6.4	-1.4	19.0	-0.4	0.9
Cc1ccc(Cn2c(SCC(=O)Nc3cccc(C)n3)nc3c2c(=O)n(C)c(=O)n3C)cc1	0.7	13.8	30.4	·	·	0.9
Cc1onc(-c2ccccc2)c1C(=O)Nc1cccnc1	0.5	10.6	50.1*	-27.5	-9.8	0.9
CC(=O)Nc1ccc(S(=O)(=O)N2CCSC2C(=O)O)cc1 (configuration not stated)	1	19.0	4.8	-34.4	-39.6	0.8
CCNS(=O)(=O)c1ccc(NS(C)(=O)=O)cc1	1	-10.2	-3.2	-27.2	-5.5	1.1
COc1ccccc1N1CCN(C(=O)CSc2nnc(NC(=O)C3CCC3)s2)CC1	0.2	51.0*	81.8*	-30.0	-16.7	0.5
CCOC(=O)c1sc(NC(=O)C(CC)Sc2nc3ccccc3[nH]2)nc1C (configuration not stated)	·	·	·	-19.5	-9.2	·
CC(=Nc1ccc(C)c(C)c1)C1=C(O)CCC1=O	0.7	54.0*	34.4	18.4	-15.3	0.5
Brc1ccc(CSc2nnc(-c3ccccn3)n2Cc2ccco2)cc1	0.1	48.4	87.3*	4.9	7.7	0.5
